From PubChem BioAssay (NCI)
About 83,000 compounds went through this panel and 20% of them were active in at least one assay; those are over-represented in the sample as a whole.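 48-hour exposure, single concentration, 96-well plates; percent growth endpoint where 0 means no net growth. Active: below 10.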 Calls of active or inactive are those of the source.

tested on: ACHN renal; assay: NCI-60 one-dose screen, 48 h (100 = growth as untreated, 0 = no growth, -100 = all killed); details: 10 µM unless noted
Procedure: Growth inhibition of the ACHN human tumor cell line is measured as a screen for anti-cancer activity. Cells are grown in 96 well plates and exposed to the test compound for 48 hours. Compounds are tested at a single concentration, which is 10^-5 M for most compounds. The reported endpoint is percent growth (GI% or GIPRCNT), where numbers from 0 - 100% represent growth inhibition, and numbers from -100% - 0 represent cell death. For example, a value of 40 represents 60% growth inhibition. A value of 0 means no net growth occurred over the course of the experiment. A value of -40 indicates 40% of cells at the beginning of the experiment died by the end of the experiment. A value of -100 means all cells are dead at the end of the experiment.
NCI-60 Human Tumor Cell Lines Screen was performed using the standard one-dose NCI protocol, which is described in more detail at https://dtp.cancer.gov/discovery_development/nci-60/default.htm.
Compounds with GIPRCNT values below 10 were considered active. Activity score was based on GIPRCNT using the following formula: […]
Score is 0 for GIPRCNT values of 100 or above, 50 for GIPRCNT values of 0, and 100 for GIPRCNT values of -100.

Row | SMILES | growth
1 | O=C1CCCN1C1CCN2CCCc3cccc1c32 (stereo not given) | 106% (inactive)
2 | N/C(=N\OC(=O)c1ccccc1)C(Cc1ccccc1)C(=O)NOC(=O)c1ccccc1 (stereo not given) | 15.1% (inactive)
3 | COc1cnc2c(c1)C(=O)c1c-2n(CCCN2CCNCC2)c(=O)c2cc(Cl)ccc12 | -100% (active)
4 | COc1cc(NC(=O)CSc2nc3ccc(Cl)cc3c(=O)n2Cc2ccccc2)cc(OC)c1OC | 57.6% (inactive)
5 | ClC1=NC(Cl)C(Cl)=N/C1=N\c1ncn[nH]1 (stereo not given) | -92.4% (active)
6 | C[Si](C)(C)C(c1ccccc1)c1ccccc1 | 93.1% (inactive)
7 | O=C(CCCN1CCC(O)(c2ccc(Br)cc2)CC1)c1ccc(F)cc1 | 72.5% (inactive)
8 | Nc1c(C(=O)Nc2ccccc2)sc2nc3c(cc12)C(=O)CCC3 | 49.7% (inactive)
9 | COc1cc(C2CC(c3ccc(Cl)cc3)=NN2C(C)=O)ccc1Oc1nc2c(c(=O)n(C)c(=O)n2C)n1C (stereo not given) | 87.2% (inactive)
10 | CCC1N=C(N)N=C(N)N1c1ccc(Cl)cc1 (stereo not given) | 108% (inactive)
11 | C=C1C(=O)O[C@H]2[C@H]1CC/C(COC(=O)NCc1[nH]nc3ccccc13)=C\CC[C@@]1(C)O[C@@H]21 | 14.4% (inactive)
12 | CCOC(=O)C1C(=O)C=C(c2ccccc2)CC1c1sc(N(C)Cc2ccccc2)nc1Cl (stereo not given) | 95.3% (inactive)
13 | COc1cccc(-c2nc3sccn3c2-c2ccnc(NCCN3CCCNS3(=O)=O)n2)c1 | 48.4% (inactive)
14 | O=C(CSc1nnc(Cc2ccccc2Nc2c(Cl)cccc2Cl)n1-c1ccccc1)N1N=C(c2ccc3ccccc3c2)CC1c1ccc(Cl)cc1 (stereo not given) | 109% (inactive)
15 | COc1ccc2nc(-c3ccc(-c4noc(-c5ccc(Cl)cc5)n4)cc3)[nH]c2c1 | 77.9% (inactive)
16 | Cc1ccc(C)c(NC(=O)c2sc3c(=O)[nH]cnc3c2C)c1 | 116% (inactive)
17 | COC(=O)CSc1ccc(Cl)cc1 | 104% (inactive)
18 | COc1ccc([C@H]2c3[nH]c4ccccc4c3C[C@H]3C(=O)N(CCCCCCC(=O)NO)CC(=O)N23)cc1 | 22.1% (inactive)
19 | COc1ccc(Nc2nc(N)nc3c(=O)[nH]ccc23)cc1 | 115% (inactive)
20 | c1coc(CNc2c3ccccc3nc3ccccc23)c1 | 26.2% (inactive)

Row | SMILES | growth
21 | O=C(O)c1cc2cc(OCc3ccccc3)ccc2[nH]1 | 98.7% (inactive)
22 | CC(C)(C)OC(=O)N1CCCN(CCNc2nccc(-c3c(-c4cccc(O)c4)nc4sccn34)n2)S1(=O)=O | 66.6% (inactive)
23 | CC(C)CC(=O)C(CCc1ccccn1)C(C)C (stereo not given) | 101% (inactive)
24 | COc1cccc(-c2nc3sccn3c2-c2ccnc(NCCN3CCCN(C)S3(=O)=O)n2)c1 | 54% (inactive)
25 | CC1=CCC2C1CC=C(C)C(CC[C@H]1[C@@](C)(O)CCC3OC(C)(C)[C@H](OC(=O)c4ccccc4)CC[C@@]31C)C2(C)C (stereo not given in full) | 94.1% (inactive)
26 | O=C(/C=C/c1ccccc1Br)c1cccc(OCCCCOc2cccc(C(=O)/C=C/c3ccccc3Br)c2)c1 | 98.6% (inactive)
27 | COc1cc(/C=C/c2cc(/C=C/c3ccc(O)c(OC)c3)n(C(=O)c3ccccc3Br)n2)ccc1O | 25.1% (inactive)
28 | O=C(Nc1cccc(C2=NCCN2)c1)c1ccc(N=Nc2ccc(C(=O)Nc3cccc(C4=NCCN4)c3)cc2)cc1 | 52.4% (inactive)
29 | COc1cc(NC(=O)CSc2nc3ccc(Cl)cc3c(=O)n2-c2ccccc2)cc(OC)c1OC | 92.1% (inactive)
30 | O=C(CC(=O)c1ccccc1F)Nc1ccc([N+](=O)[O-])cc1 | 100% (inactive)
31 | COc1cc(C2CC(c3ccc(Cl)cc3)=NN2C=O)ccc1Oc1ccnc2cc(Cl)ccc12 (stereo not given) | 41% (inactive)
32 | Cc1cccc(/C=N/n2c(-c3ccc(Cl)cc3)nc3c(Br)cc(Br)cc3c2=O)c1 | 13.5% (inactive)
33 | NC(N)=NC1CCCCC1 | 103% (inactive)
34 | COc1ccc(/C=C/c2nc(NCCCN(C)C)c3ccccc3n2)cc1 | 122% (inactive)
35 | O=C(Nc1cccc(-n2ccc3c(NC(=O)c4ccccc4)nccc32)c1)c1ccc(Cl)c(Cl)c1 | -75.9% (active)
36 | COc1ccc(-n2c(COc3ccc(F)cc3)n[nH]c2=S)cc1 | 99.7% (inactive)
37 | C#CCO[C@H]1CC[C@H](OCC#C)[C@@H]2[C@H]1[C@H]1C[C@@H]3[C@@]4(C)CCC[C@@](C)(C(=O)OC)[C@@H]4CC[C@@]23C=C1C(C)C | 92.6% (inactive)
38 | Cc1ccccc1Nc1n[nH]c(Cc2ccccc2)n1 | 106% (inactive)
39 | CCOC(=O)c1cc(C(=O)OCC)c(C)nc1C | 112% (inactive)
40 | CC1=C(/C=C/C(C)=C/C=C(C(=O)O)\C(C)=C\C(=O)O)C(C)(C)CCC1 | 99.9% (inactive)
